# Reference: PubChem BioAssay
# “And” between values parts separate entries of the source, which are not always exact repeats. Equal values may be shown once. Records with an inconclusive call do not appear. The source made the active and inactive calls.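 How the source made its calls, unless noted: active means normalized viability below 100% at a tested concentration; inactive means the rest.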
# How the values were obtained:
# [1] = system: Aerobactin synthetase IucA (Klebsiella pneumoniae); experiment: IucA aerobactin synthetase inhibitors, biochemical, Tocris library, absorbance (AID 1345561; call rule not given here;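 further: 100% = enzyme without compound and 0% = no enzyme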); conditions: purified IucA enzyme assay, absorbance (OD) read-out; stronger effect = lower value;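 tested at 8 µM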
# [2] = growth inhibition of DIPG glioma cells, dose response, cell-based, SU-DIPG-XVII, MIPE5.0, CellTiter-Glo, qHTS (AID 1347060; cut-off not given, nearly all actives have AC50 up to about 26 µM); conditions: SU-DIPG-XVII viability, CellTiter-Glo ATP luminescence
# [3] = growth inhibition of DIPG glioma cells, dose response, cell-based, SU-DIPG-XIII, MIPE4.0, CellTiter-Glo, qHTS (AID 1347061; cut-off not given, nearly all actives have AC50 up to about 37 µM;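 further: cells exposed to compound for 48 hours before readout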); conditions: SU-DIPG-XIII viability, CellTiter-Glo ATP luminescence
# [4] = growth inhibition of DIPG glioma cells, dose response, cell-based, JHH-DIPG-1, MIPE4.0, CellTiter-Glo, qHTS (AID 1347062; cut-off not given, nearly all actives have AC50 up to about 27 µM); conditions: JHH-DIPG-1 viability, CellTiter-Glo ATP luminescence
# [5] = growth inhibition of DIPG glioma cells, dose response, cell-based, SU-DIPG-XIII, MIPE5.0, CellTiter-Glo, qHTS (AID 1347064; cut-off not given, nearly all actives have AC50 up to about 23 µM); conditions: SU-DIPG-XIII viability, CellTiter-Glo ATP luminescence
# [6] = JHH-DIPG-1 glioma cell viability, MIPE5.0 library, CellTiter-Glo luminescence, qHTS (AID 1347067; cut-off not given, nearly all actives have AC50 up to about 26 µM;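 further: cells exposed to compound for 48 hours before readout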); conditions: JHH-DIPG-1 glioma viability, CellTiter-Glo ATP luminescence
# [7] = SU-DIPG-XXV glioma cell viability, MIPE5.0 library, qHTS (AID 1347068; cut-off not given, nearly all actives have IC50 up to about 30 µM)
# [8] = sensitizers of A549 cells to miR-34 induction, primary screen, imaging, A549 dox-inducible miR-34, nuclei and caspase counts (AID 1347080;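 active means compounds whose cell count with miR-34 switched on is under 0.7 times the count with it off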); conditions: A549 miR-34 inducible, Hoechst nuclei count, 48 h
# [9] = survival rescue of mitochondrial mutant cells in low glucose, primary screen, MELAS cybrids, Rieske KO mouse fibroblasts, CellTiter-Glo (AID 1508586;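 active means mean z-score across replicates of 1.96 or higher in either the MELAS or the Rieske mutant cell line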;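 further: z relative to plate mean and SD of compound and empty wells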)
# [10] = viability rescue of complex I mutant cybrids, primary screen, cell-based, galactose medium, ATP luminescence (AID 1645843;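 active means z-score of at least 1.8 in each of two replicates, scored against plate mean and spread of sample wells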;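 further: positive z means more ATP and so rescue of galactose-driven cybrid death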); conditions: complex I mutant cybrid cells, 72 h, stronger effect = higher value
# [11] = modifiers of HSF1 nuclear foci, imaging, Selleck Cancer Library (AID 1347162; in the data active means plate-normalised HSF1 focus index below about 0.46); conditions: human cells, at 10 µM; SSMD: measured here: HSF1 foci SSMD mean; cell count: measured here: cell number; plate-normalised HSF1 focus index: stronger effect = lower value
# [12] = ovarian cancer cell viability with rucaparib, profiling panel, oncology-focused library, rucaparib conditional (AID 1508598); conditions: patient-derived ovarian cancer cells, CellTiter-Glo viability, 144 h, stronger effect = lower value
# [13] = LFS_MB_P medulloblastoma growth inhibition, cell-based, chromothripsis tumors, cisplatin or BGB combos (AID 1671449; in the data active means inhibition above about 80%;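 further: cells exposed for 96 hours; 0% = vehicle DMSO and 100% = killing by high DMSO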); conditions: LFS_MB_P medulloblastoma cells
# [14] = HDN33 neuroblastoma growth inhibition, cell-based, chromothripsis tumors, cisplatin or BGB combos (AID 1671450; in the data active means inhibition above about 80%;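 further: cells exposed to compound for four days; 0% = vehicle DMSO and 100% = cell killing by high DMSO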); conditions: HDN33 neuroblastoma cells, stronger effect = higher value
# [15] = ICB984 medulloblastoma cell growth inhibition, synergistic combos for chromothripsis tumors, cisplatin or BGB combos (AID 1671451; call rule not given here;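 further: cells exposed for 96 hours before readout; 0% = vehicle DMSO and 100% = killing by high DMSO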); conditions: ICB984 medulloblastoma cells, drug combinations, stronger effect = higher value
# [16] = HTB85 osteosarcoma cell growth inhibition, synergistic combos for chromothripsis tumors, BGB or cisplatin IC20 combos (AID 1671453; in the data active means inhibition above about 80%;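 further: cells exposed for 96 hours before readout; 0% = vehicle DMSO and 100% = high DMSO killing control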); conditions: HTB85 osteosarcoma cells, drug combinations, stronger effect = higher value
# [17] = SU-DIPG-VI glioma cell viability, MIPE4.0 library, CellTiter-Glo luminescence, qHTS (AID 1347066; cut-off not given, nearly all actives have AC50 up to about 30 µM;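 further: cells exposed to compound for 48 hours before readout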); conditions: CellTiter-Glo ATP luminescence
# [18] = liver-stage malaria parasite growth inhibition, primary screen, cell-based, HepG2, luciferase luminescence, HepG2 viability (AID 624349; in the data active means parasite load remaining mostly below about 12%, no sharp cut-off; inactive means mostly above about 10%;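 further: 100% = mean of DMSO negative control wells on the same plate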); conditions: P. berghei liver stage in HepG2, luciferase luminescence, concentration not given here; parasite load remaining: stronger effect = lower value; viability: measured here: HepG2 viability without parasites
# [19] = stronger effect = lower value, cell number ratio, induced over uninduced
# [20] = MELAS cybrid survival, CellTiter-Glo 48 h, stronger effect = higher value
# [21] = Rieske KO mouse fibroblast survival, CellTiter-Glo 72 h
# [22] = measured here: relative caspase fold change +Dox/-Dox
# [23] = measured here: total cells with miR-34 induction, stronger effect = lower value
# [24] = measured here: total cells without miR-34 induction
structure (smiles),measurement,setting,value
O=C1NC(=O)C(c2ccccc2[N+](=O)[O-])=C1Nc1ccc(O)c(Cl)c1,remaining activity,[1],112% (inactive)
same,outcome,[2],inactive
same,outcome,[3],inactive
same,outcome,[4],inactive
same,outcome,[5],inactive
same,outcome,[6],inactive
same,outcome,[7],inactive
same,fold change,[8]; [19],1 (inactive) and 1.09 (inactive) and 0.982 (inactive)
same,z-score,[9]; [20],-0.406 (inactive)
same,z-score,[9]; [21],0.723
same,z-score,[10],1.65 (inactive) and 0.35 (inactive)
O=c1[nH]c(-c2ccc(C(F)(F)F)cc2)nc2c1CSCC2,remaining activity,[1],117% (inactive)
same,outcome,[2],inactive
same,outcome,[4],inactive
same,outcome,[6],inactive
same,outcome,[7],inactive
same,fold change,[8]; [19],0.924 (inactive) and 0.863 (inactive) and 0.929 (inactive)
same,fold change,[8]; [22],0.982 and 0.937 and 1.32
same,cell count,[8]; [23],4310 and 5060 and 7820
same,cell count,[8]; [24],4660 and 5860 and 8410
same,SSMD,[11],1.98
same,cell count,[11],7170
same,plate-normalised HSF1 focus index,[11],1.12 (inactive)
same,z-score,[9]; [20],-0.501 (inactive)
same,z-score,[9]; [21],0.33
same,viability,"[12]; at 0.000305 µM, OCI-C5x cells, with rucaparib 10 µM, 100% = cells with rucaparib alone",100% (inactive)
same,viability,"[12]; at 0.000305 µM, OCI-C5x cells, without rucaparib",93.7% (active)
same,viability,"[12]; at 0.000305 µM, OCI-P5x cells, with rucaparib 20 µM, 100% = cells with rucaparib alone",98.7% (active)
same,viability,"[12]; at 0.000305 µM, OCI-P5x cells, without rucaparib",103% (inactive)
same,viability,"[12]; at 0.00122 µM, OCI-C5x cells, with rucaparib 10 µM, 100% = cells with rucaparib alone",108% (inactive)
same,viability,"[12]; at 0.00122 µM, OCI-C5x cells, without rucaparib",99.5% (active)
same,viability,"[12]; at 0.00122 µM, OCI-P5x cells, with rucaparib 20 µM, 100% = cells with rucaparib alone",107% (inactive)
same,viability,"[12]; at 0.00122 µM, OCI-P5x cells, without rucaparib",106% (inactive)
same,viability,"[12]; at 0.00488 µM, OCI-C5x cells, with rucaparib 10 µM, 100% = cells with rucaparib alone",121% (inactive)
same,viability,"[12]; at 0.00488 µM, OCI-C5x cells, without rucaparib",102% (inactive)
same,viability,"[12]; at 0.00488 µM, OCI-P5x cells, with rucaparib 20 µM, 100% = cells with rucaparib alone",110% (inactive)
same,viability,"[12]; at 0.00488 µM, OCI-P5x cells, without rucaparib",99.8% (active)
same,viability,"[12]; at 0.0195 µM, OCI-C5x cells, with rucaparib 10 µM, 100% = cells with rucaparib alone",109% (inactive)
same,viability,"[12]; at 0.0195 µM, OCI-C5x cells, without rucaparib",102% (inactive)
same,viability,"[12]; at 0.0195 µM, OCI-P5x cells, with rucaparib 20 µM, 100% = cells with rucaparib alone",114% (inactive)
same,viability,"[12]; at 0.0195 µM, OCI-P5x cells, without rucaparib",113% (inactive)
same,viability,"[12]; at 0.0781 µM, OCI-C5x cells, with rucaparib 10 µM, 100% = cells with rucaparib alone",110% (inactive)
same,viability,"[12]; at 0.0781 µM, OCI-C5x cells, without rucaparib",104% (inactive)
same,viability,"[12]; at 0.0781 µM, OCI-P5x cells, with rucaparib 20 µM, 100% = cells with rucaparib alone",106% (inactive)
same,viability,"[12]; at 0.0781 µM, OCI-P5x cells, without rucaparib",105% (inactive)
same,viability,"[12]; at 0.313 µM, OCI-C5x cells, with rucaparib 10 µM, 100% = cells with rucaparib alone",107% (inactive)
same,viability,"[12]; at 0.313 µM, OCI-C5x cells, without rucaparib",102% (inactive)
same,viability,"[12]; at 0.313 µM, OCI-P5x cells, with rucaparib 20 µM, 100% = cells with rucaparib alone",105% (inactive)
same,viability,"[12]; at 0.313 µM, OCI-P5x cells, without rucaparib",94.6% (active)
same,viability,"[12]; at 1.25 µM, OCI-C5x cells, with rucaparib 10 µM, 100% = cells with rucaparib alone",107% (inactive)
same,viability,"[12]; at 1.25 µM, OCI-C5x cells, without rucaparib",99.4% (active)
same,viability,"[12]; at 1.25 µM, OCI-P5x cells, with rucaparib 20 µM, 100% = cells with rucaparib alone",113% (inactive)
same,viability,"[12]; at 1.25 µM, OCI-P5x cells, without rucaparib",103% (inactive)
same,viability,"[12]; at 5 µM, OCI-C5x cells, with rucaparib 10 µM, 100% = cells with rucaparib alone",115% (inactive)
same,viability,"[12]; at 5 µM, OCI-C5x cells, without rucaparib",112% (inactive)
same,viability,"[12]; at 5 µM, OCI-P5x cells, with rucaparib 20 µM, 100% = cells with rucaparib alone",105% (inactive)
same,viability,"[12]; at 5 µM, OCI-P5x cells, without rucaparib",99% (active)
same,z-score,[10],0.565 (inactive)
same,inhibition,"[13]; at 0.5 µM, stronger effect = higher value",-18.1% (inactive)
same,inhibition,"[13]; measured here: combination with BGB IC20, at 0.005 µM",0.844%
same,inhibition,"[13]; measured here: combination with BGB IC40, at 0.005 µM",12.4%
same,inhibition,"[13]; measured here: combination with BGB IC40, at 0.05 µM",-21.3%
same,inhibition,"[13]; measured here: combination with cisplatin, at 0.5 µM, stronger effect = higher value",-36.1%
same,inhibition,"[13]; measured here: combination with cisplatin, at 5 µM, stronger effect = higher value",-17.2%
same,inhibition,"[14]; BGB combo, at 5 µM",8.65%
same,inhibition,[14]; at 0.5 µM,-7.61% (inactive)
same,inhibition,"[14]; cisplatin combo, at 5 µM",8.16%
same,inhibition,"[14]; measured here: with BGB IC20 combination, at 0.5 µM",-5.54%
same,inhibition,"[14]; measured here: with cisplatin IC20 combination, at 0.5 µM",-17.8%
same,inhibition,"[14]; single agent, at 5 µM",38.9%
same,inhibition,"[15]; BGB IC20 combo, at 0.005 µM",-4.67%
same,inhibition,"[15]; BGB IC40 combo, at 0.005 µM",-45.8%
same,inhibition,"[15]; BGB IC40 combo, at 0.05 µM",-11.7%
same,inhibition,[15]; at 0.5 µM,-27.1% (inactive)
same,inhibition,"[15]; cisplatin combo, at 0.05 µM",-15.7%
same,inhibition,"[15]; cisplatin combo, at 0.5 µM",-29.5%
same,inhibition,"[15]; cisplatin combo, at 5 µM",-33.3%
same,inhibition,"[15]; measured here: 5 uM single agent, at 5 µM",-7.99%
same,inhibition,[16]; at 0.5 µM,-23.5% (inactive)
same,inhibition,"[16]; measured here: with BGB IC20, at 0.5 µM",-23%
same,inhibition,"[16]; measured here: with BGB IC20, at 5 µM",-21.9%
same,inhibition,"[16]; measured here: with cisplatin IC20, at 0.5 µM",-30.4%
same,inhibition,"[16]; measured here: with cisplatin IC20, at 5 µM",-19.6%
same,inhibition,"[16]; single agent, at 5 µM",3.2%
CCOc1cc(C(=O)Nc2ccc(Cl)c(-c3nc4ccccc4[nH]3)c2)cc(OCC)c1OCC,remaining activity,[1],119% (inactive)
same,outcome,[2],inactive
same,AC50,[3],10.5 µM (active)
same,outcome,[17],inactive
same,outcome,[7],inactive
same,fold change,[8]; [19],0.991 (inactive)
same,fold change,[8]; [22],0.843
same,cell count,[8]; [23],5960
same,cell count,[8]; [24],6020
same,SSMD,[11],4.38
same,cell count,[11],6790
same,plate-normalised HSF1 focus index,[11],1.26 (inactive)
same,z-score,[10],0.375 (inactive)
CCCCC[C@H](O)/C=C/[C@H]1[C@H](O)CC(=O)[C@@H]1C/C=C\CCCC(=O)O,parasite load remaining,[18],43.5% (inactive)
same,viability,[18],99.5%
same,remaining activity,[1],127% (inactive)
same,outcome,[2],inactive
same,outcome,[3],inactive
same,outcome,[4],inactive
same,outcome,[7],inactive
same,z-score,[9]; [20],0.0898 (inactive)
same,z-score,[9]; [21],-0.895
same,z-score,[10],-0.165 (inactive) and 0.63 (inactive)
